# The list is not random: actives were taken first. Their share in the collection is about 15%.
# ELG1 DNA repair: qHTS screen for small molecules that inhibit ELG1-dependent DNA repair in human embryonic kidney (HEK293T) cells expressing luciferase-tagged ELG1 | HEK293T ELG1-luciferase reporter, luminescence, 16 h; DNA damage induced by 5-fluorouridine | Potency, µM (highest dose often 46.1 µM), inactives show at the top dose activity change, negative = inhibition, actives largely listed as inhibitors | 330,000 compounds, 2.3% hits; also: nearly all actives have a fitted effect of over 55% in size
#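 HEK293T cells expressing luciferase-tagged ELG1 (2,000/well) received 5-Fluorouridine plus compound or DMSO for 16 hr at 37 °C. Luciferase was read by ONE-Glo luminescence after 30 min at room temperature.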
# TDP1 cell CPT: qHTS for Inhibitors of human tyrosyl-DNA phosphodiesterase 1 (TDP1): qHTS in cells in presence of CPT | chicken DT40 Tdp1-/-;hTDP1 cells + 20 nM CPT, ATP luminescence, 48 h | Potency, µM (doses to about 46.2 µM), inactives show at the highest dose activity change, negative = growth inhibition, most hits filed as inhibitors | 420,000 compounds, 12% hits | AID 686979, 2013; also: nearly all actives have a fitted effect of over 55% in size
#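 Chicken DT40 Tdp1-/- cells stably complemented with human TDP1 were seeded at 400 cells/well in medium containing 20 nM camptothecin, exposed to pin-transferred compounds, and grown at 37 °C for at least 48 hr. Viability was read as ATP luminescence.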
# VP16 counter: VP16 counterscreen qHTS for inhibitors of ROR gamma transcriptional activity. Drosophila S2 Gal4-VP16 UAS-luciferase, luminescence, 20 h. Potency, µM (series often up to 53.6 µM), without a hit: at the highest dose activity, negative = inhibition, actives largely listed as inhibitors. 310,000 compounds, 3.5% hits. AID 2546, 2010;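 also: Gal4-VP16 expression switched on by copper sulfate through the metallothionein promoter; nearly all actives have a fitted effect of over 50% in size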
# RORg inh: qHTS for inhibitors of ROR gamma transcriptional activity; Nuclear receptor ROR-gamma (Mus musculus), P51450; Drosophila S2 Gal4-RORgamma UAS-luciferase reporter, 20 h; Potency, µM (doses to about 53.6 µM), inactives show at the top dose activity change, negative = inhibition, most hits filed as inhibitors; 310,000 compounds, 5.4% hits; also: nearly all actives have a fitted effect of over 60% in size
#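 In this cell-based reporter format, copper sulfate (700 uM final) drives Gal4–ROR gamma fusion expression from a metallothionein promoter in Drosophila Schneider cells; compounds preincubated 1 hr, reporter read after 20 hr at ambient temperature.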
# ALOX12 inh: Primary qHTS assay for inhibitors of human arachidonate 12S-lipoxygenase (ALOX12): Round 2 | Potency, µM (top dose mostly 108 µM), inactives show at the highest dose activity change, negative = inhibition, most hits filed as inhibitors | 580,000 compounds, 1.1% hits | purified 12hLO, xylenol orange hydroperoxide absorbance | Polyunsaturated fatty acid lipoxygenase ALOX12 (Homo sapiens), P18054 | AID 1671190, 2021
# Target sequence (P18054 whole entry, looked up): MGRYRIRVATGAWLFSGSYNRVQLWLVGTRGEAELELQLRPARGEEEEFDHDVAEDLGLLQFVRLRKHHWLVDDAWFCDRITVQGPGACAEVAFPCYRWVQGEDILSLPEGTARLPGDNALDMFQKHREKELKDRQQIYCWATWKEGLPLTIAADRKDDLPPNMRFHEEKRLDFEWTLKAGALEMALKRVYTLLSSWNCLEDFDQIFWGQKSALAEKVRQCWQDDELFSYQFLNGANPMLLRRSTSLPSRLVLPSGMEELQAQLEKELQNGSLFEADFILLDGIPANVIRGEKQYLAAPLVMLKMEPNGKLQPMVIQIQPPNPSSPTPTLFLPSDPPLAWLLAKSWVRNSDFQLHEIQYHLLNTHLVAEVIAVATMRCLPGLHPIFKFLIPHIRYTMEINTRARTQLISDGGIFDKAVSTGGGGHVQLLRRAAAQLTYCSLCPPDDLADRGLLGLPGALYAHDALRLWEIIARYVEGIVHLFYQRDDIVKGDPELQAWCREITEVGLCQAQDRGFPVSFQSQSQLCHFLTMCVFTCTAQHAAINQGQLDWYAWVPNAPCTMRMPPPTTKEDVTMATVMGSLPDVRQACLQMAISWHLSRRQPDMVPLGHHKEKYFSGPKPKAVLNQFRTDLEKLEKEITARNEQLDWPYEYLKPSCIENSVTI
#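 Purified human 12hLO (150 nM final) in 25 mM Hepes, 0.01% Triton X-100, pH 7.0 was preincubated 15 min at room temperature with compound. Then 40 uM arachidonic acid was added, 30 min. Hydroperoxide was read by Fe-XO absorbance ratio 573/405 nm.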
# TDP1 cell noCPT: qHTS for Inhibitors of human tyrosyl-DNA phosphodiesterase 1 (TDP1): qHTS in cells in absence of CPT. DT40 Tdp1-/- hTDP1 cells, no CPT, ATP luminescence, 48 h. Potency, µM (doses to about 46.2 µM), for inactives: top-dose activity change, negative = growth inhibition, most hits filed as inhibitors. 420,000 compounds, 15% hits. AID 686978, 2013; also: nearly all actives have a fitted effect of over 55% in size
#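 Growth of hTDP1-complemented DT40 Tdp1-knockout cells is measured by ATP luminescence after at least 48 hr compound exposure at 37 °C, with DMSO substituting for the 20 nM CPT used in the parallel screen.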
# The depositor's hits bear a star; ? = inconclusive; · = not tested or not shown; ! = not active in a repeat; [ ] = dose if it differs, or a comment. Calls follow the shape of the dose curve; as a rule, active = well fitted curve in the direction sought with a large enough effect; inconclusive = small, poorly fitted or top-dose-only effect, or another doubt; inactive = no such curve, though single readings can be large; an effect the other way counts as inactive or inconclusive. % is scaled to controls: 0 for no effect and ±100 for the full control effect; potency is read from the fitted curve at half-maximal effect.
SMILES,ELG1 DNA repair,TDP1 cell CPT,VP16 counter,RORg inh,ALOX12 inh,TDP1 cell noCPT
Cc1cccc(COC[C@H](Cc2ccccc2)N2CCN(C(=O)c3cccc(Cl)c3)CCC2=O)c1,·,?,-2%,2%,-69%,?
O=C(Cn1ccc2cc(Cl)ccc21)Nc1ccc2c(c1)OCO2,·,·,·,·,-2%,·
Cc1ccc(-c2cnc(CCC(=O)Nc3nccs3)o2)cc1C,·,·,·,·,-2%,·
O=C(C(=O)N1CCN(c2ccncc2)CC1)c1cccc(Br)c1,·,15µM*,·,·,?,15µM*
Cc1nc(NCc2cnn(C)c2C)sc1-c1ccn(CC2COc3ccccc3O2)n1 (configuration not stated),·,-6%[9.04 µM],·,·,-1%,?
COc1cccc(NC(=O)c2ccc3nc(Cc4ccccc4)oc3c2)c1,·,16µM*,·,·,-24%,16µM*
Cc1c(C(=O)N2CCC(C)CC2)c(S(=O)(=O)Nc2ccc(OC(F)(F)F)cc2)c(C)n1C,·,?,·,·,-21%,16µM*
CC(=O)/C=C/c1ccc2ccccc2n1,-23%,5.2µM*,?,10µM*,?,2.6µM*
CC(=O)Nc1ccc2c(c1)[nH]c(=O)c1ccccc12,·,0.82µM*,·,·,-5%,?
O=C(CCCCCn1c(SCc2ccncc2)nc2ccccc2c1=O)NCc1ccco1,18µM*,?,-1%,?,?,?
CC1CCN(c2c(NCc3ccc(C(=O)N4c5ccccc5CC4C)cc3)c(=O)c2=O)CC1 (configuration not stated),?,18µM*,26%,?,?,23µM*
COc1ccccc1CC(=O)NC(C)C1CC2CCC1C2 (configuration not stated),·,·,·,·,-31%,·
COCc1cc(C[C@@H]2CC[C@H](O)[C@@H](CNCc3cccc(F)c3)O2)no1,·,·,·,·,21%[176 µM],·
Cc1cccc2c(C(=O)N3CCN(c4ccccn4)CC3)cc(-c3cccc(Br)c3)nc12,15µM*,?,?,-88%,203%,-24%
Cc1cccc(C(=O)NC2CCN(c3cn[nH]c(=O)c3)CC2)c1,·,·,·,·,2%,·
CSc1ccc(CNCCCSc2ncccn2)cc1,-5%,?,5%,-2%,-24%,-22%
CCC(Oc1ccccc1)C(=O)Nc1nc2ccccc2[nH]1 (configuration not stated),?,-7%,?,10µM*,0%,?
O=C(O)CCCCCN1C(=O)/C(=C/c2cn(-c3ccccc3)nc2-c2cccs2)SC1=S,·,-40%,·,·,?,15µM*
CCN(CC)CCOc1c(Br)ccc2c1sc1nc3n(c(=O)c12)CCC3,-12%,?,-12%,-1%,137%[57.4 µM],21µM*
CCNC(=O)N[C@H]1CC[C@]2(C)CCC([C@H](C)C(=O)NCc3ccccc3OC)[C@H](O)[C@H]2[C@@H]1C (some centres not stated),·,·,·,·,2%,·
CC(=O)N1c2ccccc2N(Cc2ccc(C)cc2C)C(=O)C1(C)C,-13%,6.5µM*,-7%,0%,1%[57.4 µM],5.8µM*
CCCCN(C(=O)c1ccc(N2CCCC2=O)cc1)c1c(N)n(CCCC)c(=O)[nH]c1=O,10%,2%,·,·,?,-15%
Cc1cc(Cl)ccc1S(=O)(=O)N1CCC(Oc2ccc(C(N)=O)cn2)CC1,·,·,·,·,-19%,·
O=C(c1cnc(Cl)c(Cl)c1)N1CCN(S(=O)(=O)c2ccc3ccccc3c2)CC1,1%,?,·,·,?,16µM*
COc1cc(OC)c(NC(=O)c2cnn(-c3ccccc3)c2-n2cccc2)cc1Cl,·,-3%,·,·,-24%,-22%
SMILES,ELG1 DNA repair,TDP1 cell CPT,VP16 counter,RORg inh,ALOX12 inh,TDP1 cell noCPT
COc1cccc(OCc2nc3ccccc3[nH]2)c1,?,13µM*,-7%,?,27%,?
O=C(Nc1ccc(Cl)cc1)Nc1nnc(CSCc2ccc(Cl)cc2)s1,?,2.6µM*,-8%,41%,1%,4.1µM*
O=C(/C=C/c1ccc(F)cc1)c1ccccc1Br,-24%,?,?,?,-17%,16µM*
CC(=O)Nc1ccc(NC(=O)CSCc2csc(-c3ccc(C)cc3)n2)cc1,·,·,·,·,-5%,·
O=C(Cc1cccs1)Nc1nc(-c2ccc(F)c(F)c2)cs1,?,8.2µM*,21%,3%,?,1.5µM*
Cc1ccc(-c2nn(-c3ccccc3)cc2CO)cc1,?,13%,-11%,11%,230%,4%
N#C/C(=C\c1ccco1)C(=O)NCc1ccccc1,?,-4%,10%,36%,·,-10%
CN(C)Cc1nc2c(c(=O)[nH]1)C1(CCCCC1)Cc1ccccc1-2,-21%,18µM*,5µM*,2.5µM*,21%,23µM*
CCCc1cc(C(=O)NNC(=S)Nc2cccc(C)c2)cs1,?,-22%,?,2.2µM*,?,?
Cc1noc(C)c1S(=O)(=O)N(CC(=O)NCc1ccc2c(c1)OCO2)c1ccc(C(C)C)cc1,-17%,?,0%,0%,9%,?
O=C(CCc1ncc(-c2ccccc2F)o1)Nc1ccc(F)cc1,·,·,·,·,-15%,·
O=C(Nc1nc(-c2ccccc2)cs1)C1CCCN(S(=O)(=O)c2cccc([N+](=O)[O-])c2)C1 (configuration not stated),16µM*,21µM*,-3%,0%,0%,?
Cc1ccc(NC(=O)Cn2c(-c3cncs3)nc3ccccc32)c(Br)c1,·,?,·,·,-27%,?
CCCCNC(=O)c1c(CSc2ccc(Cl)cc2)noc1C(=O)NCc1ccccc1,·,18µM*,·,·,?,?
O=C(COc1ccc2ccc(=O)oc2c1)NCCc1ccccc1F,·,·,·,·,26%,·
COc1ccc(CNC(=O)Cc2cccc(C(F)(F)F)c2)cc1OC,·,·,·,·,-27%,·

# Screening data as filed in PubChem.
